# High-throughput results deposited in PubChem by several laboratories.
# CendR NRP1 mod: NRP-1/CendR interaction modulation; O14786; FAM-RPARPAR peptide binding to NRP-1, fluorescence polarization; inhibition, % at 25 µM; actives 0.85% (n = 360,000); AID 602438;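 active means inhibition or corrected inhibition above about 18%, plus a signal ratio from 0.5 to 1.5, limit read from the data, passing the limit was not always enough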
# APOBEC3G inh: APOBEC3G (human) deaminase inhibition; inhibition, % at 20 µM; Q9HC16; recombinant A3G, ssDNA deamination FAM/TAMRA fluorescence; AID 493012; actives 0.28% (n = 330,000);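 active means inhibition of at least 40% at 20 µM, with no more than 30% in the related APOBEC3A deaminase screen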;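 further: plate controls were DMSO wells with A3G for no effect and wells lacking A3G enzyme for full effect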
# VLA-4 inh: inhibition in a human VLA-4 binding assay; P13612; VLA-4 expressing cells, ligand binding flow cytometry; inhibition, % (about 7 µM as worked out from the volumes in the protocol); actives 0.2% (n = 330,000); in the data active means inhibition above about 50%
# Target sequence (P13612 whole entry, looked up): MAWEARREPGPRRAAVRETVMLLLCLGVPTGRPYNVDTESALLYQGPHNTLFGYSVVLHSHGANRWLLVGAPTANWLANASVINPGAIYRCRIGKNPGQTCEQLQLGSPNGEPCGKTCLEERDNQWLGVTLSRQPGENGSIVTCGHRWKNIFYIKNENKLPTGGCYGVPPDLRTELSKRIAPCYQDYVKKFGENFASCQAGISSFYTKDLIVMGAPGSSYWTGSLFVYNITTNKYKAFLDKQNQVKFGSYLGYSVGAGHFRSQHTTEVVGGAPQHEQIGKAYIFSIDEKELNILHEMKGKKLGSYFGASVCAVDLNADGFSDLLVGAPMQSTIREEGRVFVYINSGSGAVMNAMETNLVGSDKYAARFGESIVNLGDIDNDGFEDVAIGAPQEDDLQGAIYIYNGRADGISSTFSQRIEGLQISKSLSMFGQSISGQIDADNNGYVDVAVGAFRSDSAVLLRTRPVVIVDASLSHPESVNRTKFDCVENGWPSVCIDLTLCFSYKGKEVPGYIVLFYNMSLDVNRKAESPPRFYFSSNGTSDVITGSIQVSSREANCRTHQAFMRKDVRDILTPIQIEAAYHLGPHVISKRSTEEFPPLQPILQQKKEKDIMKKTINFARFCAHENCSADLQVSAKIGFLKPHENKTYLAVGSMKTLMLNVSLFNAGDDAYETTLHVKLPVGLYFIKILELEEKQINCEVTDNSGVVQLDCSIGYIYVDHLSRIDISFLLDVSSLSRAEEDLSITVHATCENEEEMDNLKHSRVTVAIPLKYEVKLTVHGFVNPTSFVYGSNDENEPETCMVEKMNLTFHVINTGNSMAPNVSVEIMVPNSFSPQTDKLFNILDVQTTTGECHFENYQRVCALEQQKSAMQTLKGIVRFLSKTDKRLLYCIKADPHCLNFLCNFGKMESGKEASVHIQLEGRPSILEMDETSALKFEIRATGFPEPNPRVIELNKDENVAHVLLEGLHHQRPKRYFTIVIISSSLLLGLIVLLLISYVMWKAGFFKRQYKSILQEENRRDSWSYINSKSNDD
# A3A deaminase: human APOBEC3A DNA deaminase inhibition. P31941. recombinant A3A, FAM/TAMRA ssDNA deamination fluorescence. inhibition, % at 20 µM. actives 0.41% (n = 330,000). AID 493011;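 active means at least 40% inhibition at 20 µM here, with at most 30% in a related deaminase screen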;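 further: plate controls were A3A with DMSO for no effect and wells lacking A3A enzyme for full effect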
# MIN6 prolif: induces beta-cell replication in MIN6 cells; MIN6 cells proliferation, ATPlite luminescence, 48 h; cells starved in 0.2% serum; 100% = growth in 10% serum; proliferation, % at 10 µM; actives 0.29% (n = 330,000); AID 2380;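 active means compounds whose signal lies at least 3.5 SD above the mean of all wells on their plate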;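 further: 0% = DMSO-treated cells in low-serum medium and 100% = 10% serum control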
# A3G conf: confirmation of human APOBEC3G DNA deaminase inhibitors; shares compounds with APOBEC3G inh; recombinant A3G ssDNA deaminase, UDG/FAM-TAMRA fluorescence; inhibition, % at 20 µM; actives 72% (n = 890);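 active means inhibition reaching a set limit in any replicate at 20 µM, the limit being 80% of the first screen's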
# UDG A3G counter: E. coli UDG inhibition in APOBEC3G counter-screen; inhibition, % at 20 µM; 710 tested, under 10 active; AID 504715; shares compounds with APOBEC3G inh; UDG counterscreen, FAM/TAMRA oligo fluorescence;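 active means compounds giving 40% or more inhibition at 20 µM in any one of the three replicates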;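 further: plate controls were DMSO wells with UDG and oligo for no effect and DMSO wells lacking both for full effect; inhibitors lower the FAM signal released by uracil excision and alkaline cleavage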
# An asterisk follows results filed as active; · = no result given; + = active, no number; ! = a repeat was not active. This is a sample that favours compounds with a hit; in the whole collection about 1.8% have one here.
SMILES,CendR NRP1 mod,APOBEC3G inh,VLA-4 inh,A3A deaminase,MIN6 prolif,A3G conf,UDG A3G counter
COc1ccc(Cc2n[nH]c(=S)n2C)cc1Br,-12.7,42.1*,-4.8,-0.9,7.2,54.4*,1.3
CCn1nc(C)c(CNC(=O)C2CCC(=O)N(CCc3ccc(Cl)cc3)C2)c1C (centres undefined),3.6,43.8*,1.6,6.1,-1.9,-1.2,·
COc1cc2c(cc1OC)C(c1cccc(OC)c1OC)CC(=O)N2 (centres undefined),-15.4,-8.8,11.7,1.0,2.8,·,·
C=C(C)Cn1c(-c2cccs2)n[nH]c1=S,-1.8,55.3*,14.6,1.8,1.4,55.1*,5.6
CCNc1ccc(Br)cc(C(=O)/C=C/c2ccc(Cl)cc2)c1=O,-111.8,13.4,-64.2,20.4,-5.2,·,·
Cc1ccc(NC(=O)c2cc(S(=O)(=O)N(C)C)ccc2N2CCCC2)cc1S(=O)(=O)N(C)C,-5.2,-7.4,2.1,3.0,-2.0,·,·
C=C(C)C(=O)Nc1ccc2c(c1)OCCOCCOCCO2,-17.8,78.1*,-3.0,19.9,0.6,85.5*,·
COc1cc(CNC(C)(C)CO)cc(Br)c1OCc1ccc(Cl)cc1Cl,6.3,-3.7,-0.7,-1.6,-6.8,·,·
CC1CCN(CC(O)Cn2c3ccccc3c3ccccc32)CC1 (centres undefined),5.6,-2.6,17.2,-2.4,1.5,·,·
CCC(=O)Nc1ccc(S(=O)(=O)Nc2nccs2)cc1,10.0,-2.5,-1.6,-4.2,0.7,·,·
Cc1ccccc1Nc1nc(N)nc(CSc2n[nH]c(N)n2)n1,1.3,0.0,2.7,6.1,0.1,·,·
C=CCn1c(-c2sccc2C)n[nH]c1=S,13.2,44.4*,-8.0,5.1,0.6,6.6,·
O=C(CCC(=O)N1CCN(S(=O)(=O)c2ccc3ccccc3c2)CC1)NCC(F)(F)F,15.7,-7.5,-6.2,-2.4,-1.9,·,·
COc1ccc(OCCN2CCOCC2)cc1,4.6,-8.0,8.1,-9.3,0.6,·,·
C[N+]1(CCC(=O)c2ccccc2)CCCCC1,8.8,33.9,-5.9,64.7,0.0,·,·
S=c1[nH]c(-c2ccccc2)cn1/N=C/c1ccncc1,2.0,55.6*,-7.4,-17.3,0.4,71.0*,-0.4
O=C1c2ccccc2C(=O)N1CCSc1n[nH]c(=S)s1,-13.0,53.7*,1.2,1.0,-1.7,+,-3.5
S=C(c1ccc(Br)cc1)N1CCN(Cc2ccccc2)CC1,1.5,40.4*,-5.2,0.2,-1.8,29.4,·
Cc1cc(C)cc(OCCNC(=O)C2CCN(S(=O)(=O)c3ccccc3)CC2)c1,7.3,-9.8,22.5,-4.0,-2.1,·,·
Cc1ccc(C(=O)NCCCc2ccccc2)c(Cl)c1,-6.0,2.2,-3.2,1.7,-4.6,·,·
CC(C)(C)n1nnnc1C(c1cccnc1)N(Cc1ccccc1)Cc1ccco1 (centres undefined),-7.9,40.7*,-13.3,0.6,0.4,1.1,·
S=c1nc(-c2ccccc2)n(-c2ccccc2)[nH]1,5.4,48.1*,24.3,-5.7,3.4,86.7*,-1.8
COc1ccc(C)cc1S(=O)(=O)N1CCCC(C(=O)NC2CC2)C1 (centres undefined),-3.7,3.2,3.6,6.1,-3.8,·,·
COc1ccc(C(C(=O)NC2CCCCC2)N(C(=O)c2ccco2)c2ccccc2C(C)=O)cc1 (centres undefined),1.2,1.4,1.9,-0.1,0.0,·,·
O=C(COc1ccc2c3c(c(=O)oc2c1)CCC3)NCCN1CCOCC1,7.7,-6.8,10.3,-5.4,-3.1,·,·
SMILES,CendR NRP1 mod,APOBEC3G inh,VLA-4 inh,A3A deaminase,MIN6 prolif,A3G conf,UDG A3G counter
COC(=O)c1nc2n(n1)C(c1ccccc1OC)C1=C(CCCC1=O)N2 (centres undefined),10.4,-1.3,4.9,-2.0,-1.5,·,·
CCC(C)(C)n1nnnc1C(c1ccc2ncccc2c1)N1CCN(c2ccc(O)cc2)CC1 (centres undefined),5.3,41.0*,1.3,2.2,-3.6,5.0,·
c1ccc2oc(CCc3nc4ccccc4o3)nc2c1,-6.6,0.2,-4.3,-1.7,-1.6,·,·
C[C@@H]1CN([C@H](C)CO)C(=O)Cc2cc(NC(=O)CCC(F)(F)F)ccc2O[C@@H]1CN(C)S(=O)(=O)c1ccccc1,-0.7,·,·,·,·,·,·
CCCN(C(=O)c1cc(S(=O)(=O)N(C)c2ccccc2OC)ccc1C)C1CCS(=O)(=O)C1 (centres undefined),-6.7,·,·,·,·,·,·
COc1ccc(-n2sc3ccc(F)cc3c2=O)cc1,-14.1,67.0*,0.0,-4.2,-7.0,81.0*,-1.7
O=C(NN1C(=O)C2CC=C(Cl)CC2C1=O)c1ccncc1 (centres undefined),-3.2,40.1*,8.6,29.4,-3.8,40.5*,-4.5
O=C(COC(=O)c1cccc(F)c1)Nc1cccc(S(=O)(=O)N2CCCCC2)c1,-7.2,·,·,·,·,·,·
S=C(c1ccc(-c2ccccc2Cl)o1)N1CCOCC1,7.8,61.3*,4.5,-2.2,-2.3,55.0*,-6.7
COc1ccc(OC)c(C(=O)c2coc3ccc(OC(C)=O)cc23)c1,-8.0,78.9*,6.0,1.0,-3.0,-1.8,·
O=C(CC1Sc2ncnn2C1=O)Nc1ccc(Br)cc1 (centres undefined),5.7,41.3*,13.8,-0.8,-6.5,69.7*,-3.4
CCCOC(=O)c1c(NC(=O)C2CCCO2)sc(C(=O)OC)c1C (centres undefined),7.8,41.4*,-5.1,-1.8,1.4,47.8*,-0.9
CC1=CC(=O)C(C(C)=Nc2cccc(Cl)c2)C(=O)O1 (centres undefined),6.4,·,·,·,·,·,·
Cc1ccc(C)c(C(=O)OCC(=O)NC(=O)NCc2ccccc2)c1,0.8,·,·,·,·,·,·
COc1ccc(OC)c(N=c2ssnc2Cl)c1,1.6,74.2*,16.4,0.8,-5.7,69.2*,-3.9
Cc1ccc2c(c1)-c1c(ssc1=S)C(C)(C)N2C(=O)c1ccco1,3.2,42.0*,18.4,0.0,-4.1,55.3*,-3.8
CC1CC(C)C[N+](=C2C=C(N3CCCC3)CC(C)(C)C2)C1 (centres undefined),2.4,·,·,·,·,·,·
CCn1c(CSc2nc3ccccc3s2)n[nH]c1=S,2.0,46.7*,-5.1,0.1,-2.5,59.2*,-3.3
Cc1cc(NC(=O)CCCC(=O)NCc2ccccc2)no1,35.5*,43.6*,1.6,0.1,0.8,-0.1,·
CC(C)(O)C1Cc2cc(/C=C/C(=O)O)c(O)cc2O1 (centres undefined),4.2,82.4*,·,-0.2,-5.0,93.9*,-2.2
CCCCCC(O)CCc1n[nH]c(=S)n1-c1ccccc1 (centres undefined),11.1,41.2*,4.7,0.2,-2.8,57.8*,-2.5
C=C(C)Cn1c(-c2cccc([N+](=O)[O-])c2)n[nH]c1=S,10.0,44.1*,8.5,-6.9,0.1,74.7*,2.9
CCCNC(=O)c1cc(C2CCCCN2C(=O)c2cc(F)ccc2C)on1 (centres undefined),-5.1,·,·,·,·,·,·
